Assay [1] concerns the target DNA repair nuclease/redox regulator APEX1 (Homo sapiens) (UniProt P27695). Nature of the assay: qHTS FP-Based Assay for Inhibitors of the Human Apurinic/apyrimidinic Endonuclease 1 (APE1) (AID 2573).
In assay [2] the target is Lethal(3)malignant brain tumor-like protein 1 (Homo sapiens) (UniProt Q9Y468). The assay can be described thus: qHTS Assay for the Inhibitors of L3MBTL1: Hit Validation (AID 540279). Also: potency is read from the fitted curve at half-maximal effect; nearly all actives have a fitted effect of over 70% in size. To be noted: L3MBTL1 methyl-lysine binding inhibition, biochemical qHTS. An excerpt:
The histone code is comprised of many post-translational modifications that occur mainly in histone tail peptides. The identity and location of these marks are read by a variety of histone binding proteins that are emerging as important regulators of cellular differentiation and development and are increasingly being implicated in numerous disease states. Small molecule probes that disrupt the interaction between histone binding proteins and chromatin would enable a systematic chemical biology study of proteins that read the histone code and could potentially reveal new targets for drug discovery. However, no such small molecules are known. This dearth of quality molecular probes can largely be attributed to the novelty of the target class and the lack of screening assays. This proposal details the development of the first high-throughput screening assay for the discovery of inhibitors of methyl-lysine binding proteins and how it can be used to initiate a full-scale discovery effort for antagonists of histone binding proteins. […]
To each well, 2 uL of L3MBTL1 protein (final 50 nM) and 1 uL biotinylated histone peptide monomethylated at Lys9 [b-AHA-H3(1-15)K9me1] […] Microplates were then be read on an EnVision multilabel plate reader using the 1,536 plate HTS AlphaScreen aperture (excitation time 80 ms, measurement time 240 ms).
For orientation: In qHTS, concentration-response curves come from the screen itself.

For assay [3], the target named is DNA polymerase iota (Homo sapiens) (UniProt Q9UNA4). Nature of the assay: qHTS for Inhibitors of Polymerase Iota: Confirmatory Assay for Cherry-picked Compounds (AID 720496). Also: potency is read from the fitted curve at half-maximal effect. To be noted: Pol iota primer extension, TAMRA/BHQ fluorescence. An outline of the steps: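 Kinetic fluorescence, 0 → 10 min, ex 525/em 598 nm. Pol iota 10 nM, 15 min RT preincubation with compound, then 50 nM (final) TAMRA/BHQ-2 primer-template substrate.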
Sequence of DNA polymerase iota (Homo sapiens) (Q9UNA4 whole entry, looked up): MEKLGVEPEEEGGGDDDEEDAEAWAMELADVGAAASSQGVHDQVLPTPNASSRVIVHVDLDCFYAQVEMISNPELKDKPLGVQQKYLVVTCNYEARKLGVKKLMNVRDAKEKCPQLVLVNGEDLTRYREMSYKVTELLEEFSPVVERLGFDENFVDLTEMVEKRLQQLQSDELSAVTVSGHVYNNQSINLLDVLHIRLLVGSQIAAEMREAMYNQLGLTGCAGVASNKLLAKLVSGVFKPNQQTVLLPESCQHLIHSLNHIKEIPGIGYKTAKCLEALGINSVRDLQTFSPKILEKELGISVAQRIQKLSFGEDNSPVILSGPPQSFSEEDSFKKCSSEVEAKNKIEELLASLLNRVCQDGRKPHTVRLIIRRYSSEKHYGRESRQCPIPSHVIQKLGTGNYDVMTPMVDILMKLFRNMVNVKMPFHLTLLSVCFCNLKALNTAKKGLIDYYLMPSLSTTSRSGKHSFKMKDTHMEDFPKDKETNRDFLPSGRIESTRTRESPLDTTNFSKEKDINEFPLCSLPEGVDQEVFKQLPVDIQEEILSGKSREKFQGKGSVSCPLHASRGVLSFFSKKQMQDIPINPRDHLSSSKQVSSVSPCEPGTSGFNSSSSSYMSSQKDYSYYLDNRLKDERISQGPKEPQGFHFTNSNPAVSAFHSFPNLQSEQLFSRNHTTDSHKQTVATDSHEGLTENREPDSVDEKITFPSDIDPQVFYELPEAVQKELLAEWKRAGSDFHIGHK

Assay [4] concerns the target DNA polymerase eta (Homo sapiens) (UniProt Q9Y253). Nature of the assay: qHTS for Inhibitors of Polymerase Eta: Confirmatory Assay for Cherry-picked Compounds (AID 720502). Also: potency is read from the fitted curve at half-maximal effect. Particulars: Pol eta primer extension, TAMRA/BHQ fluorescence, 10 min. The text has this:
The Y-family of DNA polymerases, such as the Polymerase Eta (Pol eta), are specifically involved in DNA repair. Pol eta copies undamaged DNA with a lower fidelity than other DNA-directed polymerases. However, it accurately replicates UV-damaged DNA. When thymine dimers are present, this polymerase inserts the complementary nucleotides in the newly synthesized DNA, thereby bypassing the lesion and suppressing the mutagenic effect of UV-induced DNA damage. […] Thus, while Pol eta's (and most likely iota's) normal function is to protect humans against the deleterious consequences of DNA damage, under certain conditions they can have deleterious effects on human health. […] A 1536-well format, fluorescence based, high-throughput screen (AID 588591) is developed in collaboration with the National Institute of Child Health & Human Development (NICHD) to screen for inhibitors of the Pol eta enzyme. […]
Three microliters of reagents (buffer in column 3 and 4 as negative control while 10 nM Pol eta in columns 1, 2, and 5-48) were dispensed into a 1536-well black solid-bottom plate. […] The assay plates were initially read after 0 min and again after 10 min of kinetic reaction using the PerkinElmer Viewlux reader equipped with 525 nm excitation and 598 nm emission filters.

Assay [5] addresses Tyrosyl-DNA phosphodiesterase 1 (Homo sapiens) (UniProt Q9NUW8). Nature of the assay: Confirmation Assay for Inhibitors of Tyrosyl-DNA Phosphodiesterase (TDP1) (AID 489007). Also: potency is read from the fitted curve at half-maximal effect; nearly all actives have a fitted effect of over 40% in size. To be noted: recombinant human TDP1 enzymatic activity, dose-response. An outline of the steps: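 Compounds are preincubated 15 min at room temperature with 1 nM recombinant human Tdp1. The reaction starts on adding 15 nM FITC-phosphotyrosine DNA substrate, runs 5 min, and is detected by AlphaScreen beads after 10 min.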

Results filed as inconclusive are left out. This is one part of the list. The source made the active and inactive calls. Calls follow the shape of the dose curve; as a rule, active = well fitted curve in the direction sought with a large enough effect; inconclusive = small, poorly fitted or top-dose-only effect, or another doubt; inactive = no such curve, though single readings can be large; an effect the other way counts as inactive or inconclusive.

Sequence of Tyrosyl-DNA phosphodiesterase 1 (Homo sapiens) (Q9NUW8 whole entry, looked up): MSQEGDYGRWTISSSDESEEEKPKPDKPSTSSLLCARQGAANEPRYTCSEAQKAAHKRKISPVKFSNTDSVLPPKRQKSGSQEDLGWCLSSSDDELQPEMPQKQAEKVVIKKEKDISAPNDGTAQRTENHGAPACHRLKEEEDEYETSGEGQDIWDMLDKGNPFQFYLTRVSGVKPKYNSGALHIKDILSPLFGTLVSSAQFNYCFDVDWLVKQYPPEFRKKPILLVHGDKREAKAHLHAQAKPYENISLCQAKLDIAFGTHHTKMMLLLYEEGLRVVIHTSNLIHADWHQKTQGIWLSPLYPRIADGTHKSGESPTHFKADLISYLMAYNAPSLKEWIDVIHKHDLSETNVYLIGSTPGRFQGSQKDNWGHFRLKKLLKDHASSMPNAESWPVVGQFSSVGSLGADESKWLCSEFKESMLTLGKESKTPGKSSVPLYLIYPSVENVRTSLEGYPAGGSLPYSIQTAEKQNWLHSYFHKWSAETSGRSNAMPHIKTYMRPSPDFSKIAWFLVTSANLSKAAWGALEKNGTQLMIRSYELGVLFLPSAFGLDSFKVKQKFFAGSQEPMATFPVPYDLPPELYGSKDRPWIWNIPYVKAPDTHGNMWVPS
Sequence of DNA polymerase eta (Homo sapiens) (Q9Y253 whole entry, looked up): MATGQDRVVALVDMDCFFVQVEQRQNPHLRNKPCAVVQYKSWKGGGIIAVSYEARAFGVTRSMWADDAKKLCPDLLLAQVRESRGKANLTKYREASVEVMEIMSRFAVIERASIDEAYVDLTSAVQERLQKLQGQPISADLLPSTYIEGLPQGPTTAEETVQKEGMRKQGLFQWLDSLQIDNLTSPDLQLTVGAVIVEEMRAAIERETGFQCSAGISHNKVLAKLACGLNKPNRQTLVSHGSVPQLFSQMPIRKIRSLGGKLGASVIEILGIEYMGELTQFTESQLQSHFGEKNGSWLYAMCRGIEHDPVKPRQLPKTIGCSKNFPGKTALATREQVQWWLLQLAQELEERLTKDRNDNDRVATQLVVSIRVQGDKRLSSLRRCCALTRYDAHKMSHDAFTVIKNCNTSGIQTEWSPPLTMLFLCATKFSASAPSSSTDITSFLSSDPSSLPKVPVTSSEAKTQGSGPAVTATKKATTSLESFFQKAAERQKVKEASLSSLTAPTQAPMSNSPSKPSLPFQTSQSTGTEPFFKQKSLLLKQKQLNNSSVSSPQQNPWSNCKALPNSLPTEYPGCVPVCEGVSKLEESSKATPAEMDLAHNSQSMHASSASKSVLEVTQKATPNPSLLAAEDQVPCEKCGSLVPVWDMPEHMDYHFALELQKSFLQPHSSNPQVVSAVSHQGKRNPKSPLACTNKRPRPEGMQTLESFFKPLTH
Sequence of Lethal(3)malignant brain tumor-like protein 1 (Homo sapiens) (Q9Y468 whole entry, looked up): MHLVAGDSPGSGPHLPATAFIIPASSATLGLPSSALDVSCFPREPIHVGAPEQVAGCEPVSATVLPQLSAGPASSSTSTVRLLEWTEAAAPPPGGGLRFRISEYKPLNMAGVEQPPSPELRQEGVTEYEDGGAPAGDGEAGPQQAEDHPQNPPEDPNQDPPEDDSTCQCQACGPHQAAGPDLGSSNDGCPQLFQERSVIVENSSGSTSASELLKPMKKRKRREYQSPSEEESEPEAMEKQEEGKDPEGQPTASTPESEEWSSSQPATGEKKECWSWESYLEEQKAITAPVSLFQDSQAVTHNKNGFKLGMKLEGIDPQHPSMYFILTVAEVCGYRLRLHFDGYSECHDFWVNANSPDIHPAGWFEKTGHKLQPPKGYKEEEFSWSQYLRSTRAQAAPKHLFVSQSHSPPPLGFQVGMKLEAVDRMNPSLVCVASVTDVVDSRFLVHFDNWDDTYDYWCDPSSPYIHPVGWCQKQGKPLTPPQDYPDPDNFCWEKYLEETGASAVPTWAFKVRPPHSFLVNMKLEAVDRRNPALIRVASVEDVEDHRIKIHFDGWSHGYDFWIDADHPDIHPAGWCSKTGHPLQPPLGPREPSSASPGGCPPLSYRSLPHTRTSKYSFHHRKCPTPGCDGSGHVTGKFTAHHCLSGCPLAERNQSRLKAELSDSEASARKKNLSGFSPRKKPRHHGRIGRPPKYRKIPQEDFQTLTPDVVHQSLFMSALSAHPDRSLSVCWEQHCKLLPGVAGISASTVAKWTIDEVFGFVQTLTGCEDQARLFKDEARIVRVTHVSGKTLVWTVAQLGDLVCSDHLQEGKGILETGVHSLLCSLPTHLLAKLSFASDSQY
Sequence of DNA repair nuclease/redox regulator APEX1 (Homo sapiens) (P27695 whole entry, looked up): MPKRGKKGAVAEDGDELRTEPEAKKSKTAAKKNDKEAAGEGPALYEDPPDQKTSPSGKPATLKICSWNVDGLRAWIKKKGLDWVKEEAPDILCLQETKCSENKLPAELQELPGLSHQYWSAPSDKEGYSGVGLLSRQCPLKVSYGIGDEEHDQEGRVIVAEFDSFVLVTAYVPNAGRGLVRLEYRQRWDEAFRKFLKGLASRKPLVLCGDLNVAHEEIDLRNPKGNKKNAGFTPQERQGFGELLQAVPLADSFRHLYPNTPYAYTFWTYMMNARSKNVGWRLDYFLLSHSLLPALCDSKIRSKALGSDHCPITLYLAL

For the molecule `Cc1c(C(=O)O)cccc1-n1c(C)cc(/C=C2\C(=O)NC(=O)N(c3ccc4c(c3)OCO4)C2=O)c1C`, in assay [1], the call was inactive. Moreover, the Potency in assay [2] was 1.68 µM (active); in assay [3], 15 µM (active); in assay [4], 8.49 µM (active).

As to `O=C(O)c1cc[c]([Sb](=[O])([OH])[OH])cc1[N+](=O)[O-]`, the Potency in assay [5] was 2 µM (active).

The values above are taken from PubChem BioAssay (NCATS).
